D1 antag: human D1 dopamine receptor antagonism; HEK293 TREx D1 cells, calcium flux, dopamine EC80; active compounds read low; activity change, negative = inhibition, % at 10 µM; 360,000 tested, 3.2% active; P21728; in the data active means activity change below about -30%; further: on the % scale 0 is the no-effect control and ±100 the full control effect
Target sequence (P21728 whole entry, looked up): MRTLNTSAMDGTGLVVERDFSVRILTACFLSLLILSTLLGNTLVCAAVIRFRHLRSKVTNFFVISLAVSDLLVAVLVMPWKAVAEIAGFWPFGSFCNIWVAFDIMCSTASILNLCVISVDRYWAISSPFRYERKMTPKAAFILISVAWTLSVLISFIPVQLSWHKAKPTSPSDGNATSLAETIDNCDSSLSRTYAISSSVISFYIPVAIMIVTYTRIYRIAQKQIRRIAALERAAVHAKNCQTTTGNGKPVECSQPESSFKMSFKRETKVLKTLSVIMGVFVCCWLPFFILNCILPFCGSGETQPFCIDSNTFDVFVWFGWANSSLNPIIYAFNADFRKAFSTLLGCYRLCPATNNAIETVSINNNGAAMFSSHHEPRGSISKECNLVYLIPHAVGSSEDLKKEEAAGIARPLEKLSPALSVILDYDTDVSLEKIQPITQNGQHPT
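Tetracycline-induced HEK293 Trex D1 cells, force-coupled to calcium, dye-loaded; compounds added and read 180 s, then EC80 dopamine added and calcium flux tracked kinetically another 180 s.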
TRHR enhancer: TRH receptor (human) allosteric enhancement; 360,000 tested, 0.66% active; enhancement, % at 2 µM; P34981; AID 493056; TRHR cells, fluo-8 calcium fluorescence, EC20 TRH enhancement; in the data active means enhancement above about 30%; further: 0% is about no effect
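TRHR-expressing cells loaded with fluo-8 calcium dye were read kinetically (ex 480/em 530) during compound addition, then stimulated with an EC20 of TRH (10 nM final). Enhancement of the Gq-mediated intracellular calcium response was scored.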
D1 agonist: activates the human D1 dopamine receptor; HEK293 T-REx D1 cells, calcium flux, agonist mode; activation, % at 2 µM; 360,000 tested, 1% active; AID 504660; further: 0% is about no effect
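Agonism was scored from calcium flux recorded over 180 s (1 read/s) after pintool compound addition, following a 10-cycle baseline. Cells were inducible force-coupled HEK293 TREx D1, plated overnight at 30 C and loaded with no-wash calcium dye.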
TRHR ag: activates the human TRH receptor; activation, % at 2 µM; TRHR cells, calcium flux fluo-8, FDSS agonist mode; 360,000 tested, 0.18% active; further: 0% is about no effect
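TRHR-expressing cells loaded with fluo-8 calcium dye; 23 nL library compound pin-transferred, kinetic FDSS fluorescence (Ex 480/Em 530) recorded about 180 s for agonist-induced calcium release, before a 10 nM TRH EC20 addition for potentiator mode.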
D1 PAM: enhances dopamine response at the human D1 receptor. HEK293 TREx D1 cells, calcium flux, dopamine EC20 potentiation. P21728. potentiation, % at 10 µM. 360,000 tested, 0.036% active. AID 504651; in the data active means potentiation above about 30%; further: 0% is about no effect
An asterisk follows results filed as active; x = not tested or not shown; ! = not confirmed by another sample. An excerpt weighted towards active compounds, which were near 4.6% of everything screened. Unless noted, no stated cut-off is given here; in the data, active means activation above about 30%; inactive means the rest.

SMILES | D1 antag | TRHR enhancer | D1 agonist | TRHR ag | D1 PAM
O=C(Cn1ncc2c3ccccc3n(Cc3ccccc3)c2c1=O)NCCc1ccc(Cl)cc1 | -9 | 0 | 5 | 3 | -1
Oc1ccc(/C=N/N(c2ccccc2)c2ccccc2)cc1O | -38* | -9 | 2 | 1 | 1
COc1cccc(CNC(=O)c2ccc(NC(=O)N3CCCCc4ccccc43)cc2)c1OC | -59* | -3 | 4 | 0 | -8
CCc1nnc(NS(=O)(=O)c2ccc(NC(=S)NC(=O)c3ccc(OC)c(OC)c3)cc2)s1 | -2 | -5 | 2 | 0 | 5
COc1ccccc1CNC(=O)CCCn1c(=O)c2ccccc2n(Cc2ccccc2C#N)c1=O | -24 | -2 | -2 | -2 | 2
COc1ccc(N(CC(=O)Nc2ccc3c(c2)OCCO3)S(=O)(=O)c2c(C)nn(C)c2C)cc1 | -30* | -1 | 1 | 0 | -6
CCOC(=O)c1ccccc1NC(=O)Nc1cc2c(cc1N1CCCC1)n(C)c(=O)n2C | 4 | 4 | 0 | -1 | -1
CSc1nsc(NC(=O)OCc2ccc(Cl)cc2)n1 | -36* | 0 | 26 | 1 | -6
CCN(CC)CCCOc1ccc(C)cc1Br | -38* | -5 | 4 | 0 | -9
CCC(C)C(NC(=O)c1ccccc1NC(=O)c1ccc(OC)cc1)C(=O)NCCCn1ccnc1 (stereo unspecified) | 5 | 39* | 2 | 0 | 0
CCCCOc1ccc(C(=O)Nc2ccc(SC(F)F)cc2)cc1OC | -14 | -1 | 4 | 1 | -4
Cc1oc(C(C)(C)C)cc1C(=O)Nc1ccc2c(c1)OCO2 | -32* | 6 | 1 | 0 | -9
COc1cc(OC)cc(C(=O)N2CCN(S(=O)(=O)c3ccc(Cl)s3)CC2)c1 | -5 | 9 | 1 | -1 | -5
CC1=CC(C)(C)N(C(=O)CN2C(=O)CCC2=O)c2ccccc21 | -38* | -5 | 2 | 0 | -1
N#Cc1ccc(NC(=O)c2ccc3c(c2)nnn3C2CCCC2)cc1 | -11 | -5 | 2 | 0 | -2
CCCNC(=O)c1nnsc1S(=O)c1ccc(Cl)cc1 (stereo unspecified) | 20 | -2 | 2 | 9 | -1
Cc1ccc(C(=O)Nc2ccc3c(c2)CCC3)cc1 | -3 | 35* | 0 | -2 | 8
CCC(NC(=O)c1cc(COc2ccc(OC)cc2Cl)on1)c1ccncc1 (stereo unspecified) | -26 | 4 | 25 | 1 | -2
CCN(CC)c1ccc2cc(-c3nc(-c4cccs4)no3)c(=O)oc2c1 | -28 | 13 | 278* | 124* | -4
NC(=S)NNC(=O)C12CC3CC(CC(C3)C1)C2 | -24 | -10 | 185* | 32* | 8
Cc1ccc(NC(=O)CSc2nc(=O)n3cc(C)ccc3n2)c(C)c1 | -35* | -5 | 3 | 0 | -6
CCc1ccc(C(=O)CN2C(=O)NC(C)(c3ccc(C)cc3)C2=O)cc1 (stereo unspecified) | 15 | 10 | 9 | 1 | -1
O=C(CN1CCOCC1)c1c[nH]c2ccccc12 | -1 | -2 | 5 | 1 | 2
COc1cccc(/C=C/C(=O)NNC(=O)c2ccncc2)c1 | -6 | -4 | 3 | 0 | -5
CC(C)(C)OC(=O)Cc1nnc(-c2nc3ccccc3[nH]2)o1 | -33* | -1 | 2 | 2 | 4
SMILES | D1 antag | TRHR enhancer | D1 agonist | TRHR ag | D1 PAM
CCCCNCCOCCOc1ccc(Cl)cc1Br | -41* | 3 | 14 | 0 | -3
COc1nccnc1NS(=O)(=O)c1ccc(NC(=S)NC(=O)/C=C/c2ccc(F)cc2)cc1 | -38* | -8 | -2 | -1 | -16
CC(=O)c1sc(NC(=O)c2c(-c3ccccc3)c(-c3ccccc3)nn(C)c2=O)nc1C | 9 | -4 | 2 | 0 | -1
CCN(CC(=O)Nc1sc2c(c1C#N)CCCC2)Cc1nc2ccccc2c(=O)[nH]1 | -12 | -6 | -5 | 0 | -2
CCNc1nc(CN2CCCCC2)nc2scc(-c3ccccc3)c12 | -38* | 4 | 3 | 0 | -8
COc1ccc(CCn2cc(C#N)c(=O)[nH]c2=O)cc1OC | 20 | 38* | 0 | 1 | -3
COc1cc(-c2nc3cnccn3c2Nc2ccc(C(C)C)cc2)ccc1O | -7 | -5 | 34*! | 0 | -1
CC(=O)c1ccccc1OCC(O)Cn1c(CO)nc2ccccc21 (stereo unspecified) | -11 | -11 | -1 | 0 | -3
CCOC(=O)C1CCC(CN(Cc2c(Cl)cccc2Cl)S(=O)(=O)c2ccc(Cl)cc2)CC1 (stereo unspecified) | 11 | 2 | 5 | 1 | -2
Fc1ccc(C2CC(c3ccc(F)cc3)n3ncnc3N2)cc1 (stereo unspecified) | 1 | 12 | 2 | 1 | 2
CCN(CC)C(=O)C1CCN(S(=O)(=O)c2ccc3oc4ccccc4c3c2)CC1 | -36* | -4 | 7 | 0 | 2
Cc1cccc(C(=O)NCCc2nc3ccccc3n2CCC(C)C)c1 | -10 | -9 | 2 | -1 | -1
COc1cc2c(cc1NC(=O)COc1ccc(Cl)cc1Br)oc1ccccc12 | 0 | -17 | 1 | 1 | -1
O=C(c1ccncc1)c1ccc(N2CCN(C3CC(=O)N(Cc4cccs4)C3=O)CC2)cc1 (stereo unspecified) | -39* | -8 | 13 | 0 | -5
Cc1cc(C)cc(NC(=O)N2CCC3(CC2)Oc2ccccc2C(=O)N3Cc2ccccc2F)c1 | -13 | -6 | 2 | 1 | -2
CCOc1ccc(N2CC(C(=O)Nc3ccccc3N3CCOCC3)CC2=O)cc1 (stereo unspecified) | -30* | 0 | 5 | -1 | -1
CC(=O)c1nc2ccccc2n1S(=O)(=O)c1ccc(C)cc1 | -6 | -7 | 3 | 0 | 7
O=C(CSc1nnc(Cn2c(=O)sc3ccccc32)n1-c1ccccc1)NCc1ccco1 | -1 | 40* | 0 | 0 | -4
CCN(CC)c1ccc(N)cc1S(=O)(=O)Nc1ccc(OC)cc1 | 1 | -1 | 1 | 0 | -6
Cc1cc2c(s1)c1cnn(Cc3c(F)cccc3F)c(=O)c1n2C | -10 | 1 | 1 | 0 | 7
O=C(Nc1cccc(Cl)c1)c1ccc2nc(CCc3ccccc3)oc2c1 | -14 | 4 | 11 | 1 | -1
NC(=O)c1c(NC(=O)c2ccccc2)sc2c1CCN(Cc1ccccc1)C2 | -9 | 0 | 216* | 53* | -10

High-throughput results as filed in PubChem BioAssay.
